According to PubChem BioAssay (EPA / NIEHS):
Values joined by “and” are separate entries in the source; they are usually repeats but may differ in a detail not shown here. Equal values may be shown once. Where a structure was tested more than once in an assay, its records may differ in their call. Active and inactive are the calls of the source. The calls were made as follows: active = hit-call score of the fitted dose curve at least 0.9, where 1 is the maximum; inactive = score below 0.9.

Key:
[1] = ATG_NFI_CIS: Attagene CIS-FACTORIAL HepG2 Assay for human Nuclear Factor I (NFI) (AID 2282989); settings: HepG2 cis-regulatory reporter, NFI response element transcription; actives raise or lower the signal
Procedure, shortened: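 Multiplexed cis-reporter system in human HepG2 cells reports native TF activity as reporter mRNA induction 24 h post-dose. Fragments labelled with 6-FAM, HpaI-digested and resolved by capillary electrophoresis; activity fitted both directions versus DMSO.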

[2] = target: Myc proto-oncogene protein (Homo sapiens) (UniProt P01106); test: ATG_Myc_CIS: Attagene CIS-FACTORIAL HepG2 Assay for human Myelocytomatosis (Myc) Proto-Oncogene Transcription Factor (AID 2282990); settings: HepG2, Attagene cis-reporter transcription factor activity; actives raise or lower the signal
Sequence of Myc proto-oncogene protein (Homo sapiens) (P01106 whole entry, looked up, the tested form may be a part): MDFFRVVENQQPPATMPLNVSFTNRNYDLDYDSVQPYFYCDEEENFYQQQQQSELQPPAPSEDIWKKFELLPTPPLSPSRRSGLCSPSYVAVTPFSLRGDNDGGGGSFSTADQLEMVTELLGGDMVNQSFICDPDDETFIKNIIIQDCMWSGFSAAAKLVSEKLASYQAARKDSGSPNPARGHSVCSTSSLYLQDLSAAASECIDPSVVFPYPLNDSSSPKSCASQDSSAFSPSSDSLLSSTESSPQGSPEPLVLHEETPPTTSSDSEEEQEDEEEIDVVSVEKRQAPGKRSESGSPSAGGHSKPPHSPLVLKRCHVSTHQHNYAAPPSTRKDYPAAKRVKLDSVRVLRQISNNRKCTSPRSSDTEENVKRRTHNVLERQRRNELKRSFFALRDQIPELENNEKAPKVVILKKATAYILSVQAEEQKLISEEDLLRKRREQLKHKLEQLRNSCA
Procedure, shortened: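 After 24 h chemical treatment of HepG2 cells carrying multiplexed cis-regulated reporter constructs, reporter transcripts quantified by RT-PCR and capillary electrophoresis of fluorescent fragments. Gain or loss fitted against DMSO baseline.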

[3] = ATG_NRF2_ARE_CIS: Attagene CIS-FACTORIAL HepG2 Assay for human Nuclear Factor Erythroid 2 Related Factor 2 (NFR2) response to Antioxidant Response Elements (ARE) (AID 2282992); settings: HepG2 Attagene ARE/NRF2 reporter, transcription factor activity; actives raise or lower the signal;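 as to AC50: reporter mRNA level measured by RT-PCR and capillary electrophoresis fluorescence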
Procedure, shortened: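 Readout: reporter mRNA quantified by RT-PCR plus FAM-labelled primer extension, HpaI digestion and capillary electrophoresis, 24 h after dosing transfected HepG2 cells. Gain or loss of signal is fitted bidirectionally against DMSO baseline.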

[4] = ATG_Oct_MLP_CIS: Attagene CIS-FACTORIAL HepG2 Assay for human Octamer-Binding Transcription Factor (Oct) (AID 2282993); settings: HepG2 Attagene cis-factorial Oct reporter, mRNA; actives raise or lower the signal
Procedure, shortened: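 After 24 h compound exposure, transfected HepG2 cells were lysed for total RNA; reporter-specific cDNA was PCR-amplified, fluorescently labelled and sized by capillary electrophoresis. Bidirectional curve fitting used DMSO as baseline.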

[5] = target: Cellular tumor antigen p53 (Homo sapiens) (UniProt P04637); test: ATG_p53_CIS: Attagene CIS-FACTORIAL HepG2 Assay for human p53 Transcription Factor (AID 2282994); settings: HepG2 p53 cis-element reporter, Attagene mRNA; actives raise or lower the signal
Sequence of Cellular tumor antigen p53 (Homo sapiens) (P04637 whole entry, looked up): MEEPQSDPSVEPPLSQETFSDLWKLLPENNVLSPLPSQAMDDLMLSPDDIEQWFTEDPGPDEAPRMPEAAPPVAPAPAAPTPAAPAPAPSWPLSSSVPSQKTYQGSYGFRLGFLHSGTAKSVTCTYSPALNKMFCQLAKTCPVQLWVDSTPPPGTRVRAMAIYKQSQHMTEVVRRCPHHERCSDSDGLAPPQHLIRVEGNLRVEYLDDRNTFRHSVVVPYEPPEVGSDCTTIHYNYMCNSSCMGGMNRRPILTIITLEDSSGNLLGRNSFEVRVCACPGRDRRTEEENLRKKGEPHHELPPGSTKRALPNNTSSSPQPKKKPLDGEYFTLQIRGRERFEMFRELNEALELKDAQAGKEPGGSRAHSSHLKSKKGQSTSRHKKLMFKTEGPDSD
Procedure, shortened: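 Read-out: reporter mRNA by RT-PCR plus capillary electrophoresis with fluorescence detection. Human HepG2 liver cells carried transfected multi-reporter cis-element constructs, dosed 24 h. Gain or loss of signal fitted bidirectionally against DMSO control.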

[6] = BSK_3C_TissueFactor: BioMAP Diversity Plus: 3C Assay for Tissue Factor Biomarker Activity (AID 2282997); settings: BioMAP 3C HUVEC, tissue factor biomarker readout; actives raise or lower the signal
Procedure, shortened: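 Tissue Factor measured by ELISA, 24 h after treatment of primary HUVEC in the BioMAP 3C setting.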

[7] = BSK_3C_uPAR: BioMAP Diversity Plus: 3C Assay for Urokinase-type plasminogen activator receptor (uPAR) Biomarker Activity (AID 2282998); settings: BioMAP 3C HUVEC, uPAR biomarker ELISA; actives raise or lower the signal
Procedure, shortened: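 Values derive from bidirectional curve fitting relative to DMSO, which served as baseline of activity. uPAR was measured by ELISA in human umbilical vein endothelial primary cultures 24 h after compound addition.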

[8] = BSK_3C_VCAM1: BioMAP Diversity Plus: 3C Assay for Vascular cell adhesion molecule 1 (VCAM1) Biomarker Activity (AID 2282999); settings: BioMAP 3C HUVEC, VCAM1 ELISA, cytokine-stimulated; actives raise or lower the signal
Procedure, shortened: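 Activity fitted in both directions relative to DMSO, with ELISA measurement of the surface marker on primary HUVEC (3C) at 24 h post-treatment; parallel SRB staining (0.1% SRB, TCA-fixed, 560 nm) flagged overt cytotoxicity.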

[9] = BSK_4H_Eotaxin3: BioMAP Diversity Plus: 4H Assay for Eotaxin 3 Biomarker Activity (AID 2283000); settings: primary human endothelial cells (HUVEC); actives raise or lower the signal
Procedure, shortened: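 Eotaxin-3 (CCL26) levels were measured by ELISA in HUVEC primary cultures 24 h post-dosing. Gain or loss of signal was fitted in both directions, with DMSO serving as baseline and negative control.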

[10] = ATG_NF_kB_CIS: Attagene CIS-FACTORIAL HepG2 Assay for human Nuclear Factor Kappa B (NF-kB) (AID 2282991); settings: HepG2 Attagene cis-factorial NF-kB reporter mRNA; actives raise or lower the signal
Procedure, shortened: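 Measures mRNA induction of an NF-kB-responsive cis-element reporter in HepG2 cells transfected with multiple reporter units, sampled 24 h post-dosing; quantified by fluorescence after RT-PCR and capillary electrophoresis, fitted for activation or inhibition against DMSO.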

Measured: AC50

Brc1ccc(Oc2ccc(Br)cc2Br)cc1
inactive: [1] | [2] | [3] | [4] | [5]

Oc1c(Cl)cc(Cl)cc1Sc1cc(Cl)cc(Cl)c1O
inactive: [1] | [2] | [5]
active: [3] 3 µM | [4] 3.57 µM | [6] 22.2 µM and 21 µM | [7] 3.97 µM and 7.82 µM | [8] 31.3 µM and 28.6 µM | [9] 22.2 µM and 18.5 µM

COC(=O)C(F)(F)C(F)(F)C(F)(F)C(F)(F)C(F)(F)F
inactive: [1] | [2] | [3] | [4] | [5]

FCOC(C(F)(F)F)C(F)(F)F
inactive: [2] | [10] | [3] | [4]

FC(F)(F)N1C(F)(F)C(F)(F)OC(F)(F)C1(F)F
inactive: [1] | [2] | [3] | [4] | [5]

CCOC(=O)CN[C@@H](C(=O)N1CC[C@H]1C(=O)NCc1ccc(/C(N)=N/O)cc1)C1CCCCC1
not listed: [8] | [10]
inactive: all other assays above

CN(Cc1cnc2nc(N)nc(N)c2n1)c1ccc(C(=O)N[C@@H](CCC(=O)O)C(=O)O)cc1
not listed: [5] | [8] | [10]
inactive: all other assays above

FC1(F)C=CC(F)(F)C1(F)F
inactive: [2] | [10] | [3] | [4] | [5]

Cc1cc(Cc2cc(C)cc(C(C)(C)C)c2O)c(O)c(C(C)(C)C)c1
inactive: [3] | [4] | [5]
active: [1] 25.8 µM | [2] 136 µM

CCCCCCCCCCCCCC[n+]1ccccc1
inactive: [1] | [2] | [4] | [5]
active: [3] 0.172 µM

CCCCCCCCCCCCCCCC(=O)OC
inactive: [1] | [2] | [3] | [4] | [5]

CCCCCc1ccc(O)cc1
inactive: [1] | [2] | [4] | [5]
active: [3] 17.6 µM | [6] 12 µM | [7] 13.8 µM | [9] 14.5 µM

Oc1ccc(Cc2ccccc2O)cc1
inactive: [1] | [2] | [4] | [5] | [6] | [7] | [8] | [9]
active: [3] 81 µM | [9] 0.149 µM

CCCCCCCCCC=CCC1CC(=O)OC1=O (centres undefined)
active: [10] 54.9 µM
inactive: [2] | [3] | [4] | [5]

O=C1OC2(c3ccccc31)c1cc(I)c(O)c(I)c1Oc1c2cc(I)c(O)c1I
active: [6] 12 µM | [7] 5.04 µM | [8] 12 µM | [9] 8.42 µM
not listed: [10]
inactive: all other assays above

O=C1NS(=O)(=O)c2ccccc21
not listed: [5] | [10]
inactive: all other assays above

CCOC(=O)c1nc(C(Cl)(Cl)Cl)n(-c2ccc(Cl)cc2Cl)n1
inactive: [10] | [4]
active: [2] 24.5 µM | [3] 26.8 µM

O=P(O)(O)CCC(F)(F)C(F)(F)C(F)(F)C(F)(F)C(F)(F)C(F)(F)C(F)(F)C(F)(F)F
active: [9] 41.5 µM and 28.8 µM
not listed: [10]
inactive: all other assays above

O=P(O)(O)CCC(F)(F)C(F)(F)C(F)(F)C(F)(F)C(F)(F)C(F)(F)F
active: [9] 0.447 µM
inactive: [1] | [2] | [3] | [4] | [5] | [6] | [7] | [9]

COC(=O)C(F)(F)C(F)(F)C(F)(F)F
inactive: [2] | [10] | [3] | [4] | [5]

CC(C)[C@@H]1CC[C@@H](C)C[C@H]1O
inactive: [2] | [10] | [3] | [4]

O=C(O)CCC(F)(F)C(F)(F)C(F)(F)C(F)(F)C(F)(F)C(F)(F)F
active: [3] 68.4 µM
not listed: [8] | [10]
inactive: all other assays above

FC(F)(F)C(F)(F)C(F)(F)Br
inactive: [1] | [2] | [3] | [4] | [5]

CCCCC(CC)C(=O)O (centres undefined)
not listed: [5] | [8] | [10]
inactive: all other assays above

C=CC(=O)OCCC(F)(F)C(F)(F)C(F)(F)C(F)(F)C(F)(F)C(F)(F)C(F)(F)C(F)(F)F
active: [3] 22.1 µM
not listed: [8] | [10]
inactive: all other assays above

Clc1ccc(Nc2nnc(Cc3ccncc3)c3ccccc23)cc1
active: [3] 18.7 µM
not listed: [8] | [10]
inactive: all other assays above

O=C(F)C(F)(F)C(F)(F)C(F)(F)C(F)F
inactive: [2] | [10] | [3] | [4] | [5]

C[C@]12CC[C@@H]3c4ccc(O)cc4CC[C@H]3[C@@H]1C[C@@H](O)[C@@H]2O
not listed: [10]
inactive: all other assays above

O=CC(F)(F)C(F)(F)C(F)(F)F
inactive: [1] | [2] | [3] | [4] | [5]

Oc1c(Cl)ccc(Cl)c1Cl
inactive: [1] | [2] | [3] | [4] | [5]
